The source of these data is the supplement of paper PMC6279402.

In this assay the test system is A549. The assay can be described thus: relative viability (normalised to negative control = 1, bortezomib = 0) (fraction); higher = less cytotoxic. Conditions: inflammatory serum-free RHB-A with cytokines + LPS, 5 d + 24 h CellTiter-Blue.
[1] abbreviates: compound 30 nM, GSK126 pretreatment: 5 uM GSK126.
Setting [2] is: compound 30 nM, GSK126 pretreatment: none (vehicle).
Setting [3] is: compound 300 nM, GSK126 pretreatment: 5 uM GSK126.
Where [4] appears, read: compound 300 nM, GSK126 pretreatment: none (vehicle).

Where a name gives a salt, the structure may show the parent alone. ± gives the standard deviation of the averaged measurements.

`COc1cc(Nc2ncc(F)c(Nc3ccc4c(n3)NC(=O)C(C)(C)O4)n2)cc(OC)c1OC` [R406(free base); R406]: the relative viability by setting is: under setting [1], 0.92 ± 0.13; under setting [2], 0.896 ± 0.067; under setting [3], 1.23 ± 0.096; under setting [4], 1.22 ± 0.087.

Regarding `CNC(=O)c1cc(COc2nnc(Nc3ccc(Cl)cc3)c3ccoc23)ccn1` [Telatinib (BAY 57-9352)], the relative viability by setting is: under setting [1], 0.896 ± 0.11; under setting [2], 0.887 ± 0.073; under setting [3], 0.967 ± 0.13; under setting [4], 0.91 ± 0.13.

For `S=P(N1CC1)(N1CC1)N1CC1` [Thiotepa], the relative viability by setting is: under setting [1], 1.01 ± 0.054; under setting [2], 0.949 ± 0.017; under setting [3], 0.919 ± 0.064; under setting [4], 0.935 ± 0.032.

In the case of `O=C(O)C(=O)O.[NH-][C@@H]1CCCC[C@H]1[NH-].[Pt+2]` [Oxaliplatin], the relative viability by setting is: under setting [1], 0.792 ± 0.077; under setting [2], 0.782 ± 0.1; under setting [3], 0.79 ± 0.088; under setting [4], 0.796 ± 0.037.

In the case of `NC(=O)NO` [Hydroxyurea], the relative viability stood at 0.998 ± 0.13 under setting [1], 1.05 ± 0.1 under setting [2], 1.09 ± 0.071 under setting [3] and 1.06 ± 0.05 under setting [4].

As to `C=CC(=O)Nc1cccc(Oc2nc(Nc3ccc(N4CCN(C)CC4)cc3)ncc2Cl)c1`, the relative viability by setting is: under setting [1], 0.802 ± 0.067; under setting [2], 0.82 ± 0.095; under setting [3], 0.132 ± 0.07; under setting [4], 0.0677 ± 0.014.

On to `CS(=O)(=O)N1CCN(Cc2cc3nc(-c4cccc5[nH]ncc45)nc(N4CCOCC4)c3s2)CC1`, for which the relative viability by setting is: under setting [1], 0.716 ± 0.093; under setting [2], 0.719 ± 0.062; under setting [3], 0.339 ± 0.066; under setting [4], 0.411 ± 0.017.

In the case of `O=c1[nH]c(=O)n([C@H]2C[C@H](O)[C@@H](CO)O2)cc1F` [Floxuridine], the relative viability stood at 0.895 ± 0.018 under setting [1], 0.886 ± 0.058 under setting [2], 0.903 ± 0.037 under setting [3] and 0.908 ± 0.05 under setting [4].

For `CC(=O)O[C@@]12CO[C@@H]1C[C@H](O)[C@@]1(C)C(=O)[C@H](O)C3=C(C)[C@@H](OC(=O)[C@H](O)[C@@H](NC(=O)OC(C)(C)C)c4ccccc4)C[C@@](O)([C@@H](OC(=O)c4ccccc4)[C@H]21)C3(C)C` [Docetaxel], the relative viability was 0.491 ± 0.058 under setting [1], 0.349 ± 0.015 under setting [2], 0.583 ± 0.053 under setting [3] and 0.429 ± 0.011 under setting [4].

On to `CC(=O)O[C@]1(C(C)=O)CC[C@H]2[C@@H]3C=C(C)C4=CC(=O)CC[C@]4(C)[C@H]3CC[C@@]21C` [Megestrol acetate], for which the relative viability runs as follows: under setting [1], 1.35 ± 0.04; under setting [2], 1.21 ± 0.14; under setting [3], 1.48 ± 0.078; under setting [4], 1.55 ± 0.085.

Take `CN1CC[C@H](c2c(O)cc(O)c3c(=O)cc(-c4ccccc4Cl)oc23)[C@H](O)C1` [Flavopiridol hydrochloride]: the relative viability came out at 0.774 ± 0.011 under setting [1], 0.785 ± 0.025 under setting [2], 0.00358 ± 0.0037 under setting [3] and 0.00865 ± 0.0022 under setting [4].

For the compound `O=C(Nc1ccc(OC(F)(F)F)cc1)c1sccc1NCc1ccnc2ccccc12`, the relative viability was 1.07 ± 0.025 under setting [1], 1.05 ± 0.035 under setting [2], 1.15 ± 0.16 under setting [3] and 1.2 ± 0.036 under setting [4].

For the compound `CN(C)c1nc(N(C)C)nc(N(C)C)n1` [Altretamine], the relative viability was 0.861 ± 0.011 under setting [1], 0.87 ± 0.045 under setting [2], 0.931 ± 0.02 under setting [3] and 0.887 ± 0.095 under setting [4].

Turning to `CN(C)C1CCN(C(=O)c2ccc(NC(=O)Nc3ccc(-c4nc(N5CCOCC5)nc(N5CCOCC5)n4)cc3)cc2)CC1`, the relative viability is, setting by setting: under setting [1], 0.329 ± 0.01; under setting [2], 0.428 ± 0.011; under setting [3], 0.0588 ± 0.0043; under setting [4], 0.088 ± 0.0042.

In the case of `COC(=O)Nc1ccc(-c2nc(N3CCOCC3)c3cnn(C4CCN(Cc5cccnc5)CC4)c3n2)cc1`, the relative viability reads like this: under setting [1], 0.851 ± 0.12; under setting [2], 0.869 ± 0.13; under setting [3], 0.847 ± 0.061; under setting [4], 0.832 ± 0.097.

Turning to `NC1(Cc2ccc(Cl)cc2)CCN(c2ncnc3[nH]ccc23)CC1`, the relative viability by setting is: under setting [1], 0.832 ± 0.029; under setting [2], 0.844 ± 0.05; under setting [3], 0.839 ± 0.1; under setting [4], 0.875 ± 0.023.

In the case of `CNC(=O)c1ccc(C)c(-n2c(C)cc(OCc3ccc(F)cc3F)c(Br)c2=O)c1`, the relative viability is, setting by setting: under setting [1], 1.15 ± 0.17; under setting [2], 0.936 ± 0.17; under setting [3], 1.29 ± 0.13; under setting [4], 0.974 ± 0.085.

Consider `Cc1[nH]c(/C=C2\C(=O)Nc3ccccc32)c(C)c1CCC(=O)O`, for which the relative viability by setting is: under setting [1], 0.78 ± 0.0017; under setting [2], 0.775 ± 0.032; under setting [3], 0.786 ± 0.08; under setting [4], 0.772 ± 0.029.

For `COc1ncc(-c2ccc3nccc(-c4ccnnc4)c3c2)cc1NS(=O)(=O)c1ccc(F)cc1F`, the relative viability worked out at 0.0446 ± 0.01 under setting [1], 0.0459 ± 0.0045 under setting [2], 0.00279 ± 0.0028 under setting [3] and 0.00434 ± 0.0032 under setting [4].

Take `CN1CC[C@H](c2c(O)cc(O)c3c(=O)cc(-c4ccccc4Cl)oc23)[C@H](O)C1` [Flavopiridol (Alvocidib)]: the relative viability came out at 0.777 ± 0.11 under setting [1], 0.771 ± 0.15 under setting [2], 0.0118 ± 0.0013 under setting [3] and 0.0301 ± 0.0094 under setting [4].

For the compound `Cc1nc(N)sc1-c1ccnc(Nc2ccc(N3CCOCC3)cc2)n1`, the relative viability was found to be 0.898 ± 0.061 under setting [1], 0.913 ± 0.011 under setting [2], 0.797 ± 0.1 under setting [3] and 0.72 ± 0.083 under setting [4].

Regarding `Nc1ncn([C@@H]2O[C@H](CO)[C@@H](O)[C@H]2O)c(=O)n1` [Azacitidine; 5-azacytidine], the relative viability by setting is: under setting [1], 0.841 ± 0.27; under setting [2], 0.854 ± 0.13; under setting [3], 0.903 ± 0.15; under setting [4], 0.996 ± 0.13.

In the case of `CO[C@H]1C[C@@H]2CC[C@@H](C)[C@@](O)(O2)C(=O)C(=O)N2CCCC[C@H]2C(=O)O[C@H]([C@H](C)C[C@@H]2CC[C@@H](OCCO)[C@H](OC)C2)CC(=O)[C@H](C)/C=C(\C)[C@@H](O)[C@@H](OC)C(=O)[C@H](C)C[C@H](C)/C=C/C=C/C=C/1C` [Everolimus; Everolimus(RAD001)], the relative viability is, setting by setting: under setting [1], 0.647 ± 0.072; under setting [2], 0.615 ± 0.033; under setting [3], 0.562 ± 0.068; under setting [4], 0.582 ± 0.063.

Regarding `CO[C@H]1C[C@@H]2CC[C@@H](C)[C@@](O)(O2)C(=O)C(=O)N2CCCC[C@H]2C(=O)O[C@H]([C@H](C)C[C@@H]2CC[C@@H](OC(=O)C(C)(CO)CO)[C@H](OC)C2)CC(=O)[C@H](C)/C=C(\C)[C@@H](O)[C@@H](OC)C(=O)[C@H](C)C[C@H](C)/C=C/C=C/C=C/1C` [CCI-779; Temsirolimus], the relative viability reads like this: under setting [1], 0.532 ± 0.038; under setting [2], 0.541 ± 0.034; under setting [3], 0.46 ± 0.069; under setting [4], 0.531 ± 0.028.

In the case of `CCc1c2c(nc3ccc(OC(=O)N4CCC(N5CCCCC5)CC4)cc13)-c1cc3c(c(=O)n1C2)COC(=O)[C@]3(O)CC` [Irinotecan HCl; Irinotecan hydrochloride], the relative viability by setting is: under setting [1], 0.898 ± 0.038; under setting [2], 0.895 ± 0.018; under setting [3], 0.931 ± 0.037; under setting [4], 0.917 ± 0.031.

For the compound `COc1cc([C@@H]2c3cc4c(cc3[C@@H](O[C@@H]3O[C@@H]5CO[C@@H](c6cccs6)O[C@H]5[C@H](O)[C@H]3O)[C@H]3COC(=O)[C@H]23)OCO4)cc(OC)c1O` [Teniposide], the relative viability amounted to 0.861 ± 0.062 under setting [1], 0.777 ± 0.076 under setting [2], 0.685 ± 0.037 under setting [3] and 0.544 ± 0.072 under setting [4].
